57 molecules from PubChem BioAssay AID1565 (Sanford-Burnham Center for Chemical Genomics, 2009) can be followed below.

Each structure is given as a SMILES string. Among all 290,000 compounds or so, about 3,200 (1.1%) were called active. Many of the other results were omitted from the sample, so actives are more common in it than they were. Unmarked numbers belong to inactive results. Rule as the data show it: active = inhibition above about 60%; inactive = the rest.

Phosphoethanolamine/phosphocholine phosphatase (Homo sapiens), sequence (Q8TCT1 whole entry, looked up): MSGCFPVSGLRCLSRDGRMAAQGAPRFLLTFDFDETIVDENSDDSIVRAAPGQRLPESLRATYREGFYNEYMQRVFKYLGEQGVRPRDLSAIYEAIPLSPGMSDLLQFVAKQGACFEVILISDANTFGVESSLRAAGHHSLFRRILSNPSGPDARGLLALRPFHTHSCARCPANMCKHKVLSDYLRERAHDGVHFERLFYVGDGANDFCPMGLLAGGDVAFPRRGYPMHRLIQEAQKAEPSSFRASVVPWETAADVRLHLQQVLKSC

This test has as its target Phosphoethanolamine/phosphocholine phosphatase (Homo sapiens) (UniProt Q8TCT1). As to the kind of experiment: PubChem AID 1565. To be noted: recombinant PHOSPHO1, absorbance phosphatase assay; at 13.3 µM; hits give high values.
For `Cc1cc(C)nc(NC(=O)C(C)N2C(=O)c3ccccc3C2=O)n1` (configuration not stated), the inhibition was -12.8%.

For `O=C1CC(Sc2ncn[nH]2)C(=O)N1c1ccccc1` (configuration not stated), the inhibition is 97.9% (active).

In the case of `COc1ccc(CCNC(=O)C2CCCN2C(=O)Nc2ccccc2)cc1OC` (configuration not stated), the inhibition is 23.5%.

In the case of `Cn1cc(CN2CCCC(CO)C2)c(-c2ccc(Oc3ccccc3)cc2)n1` (configuration not stated), the inhibition is 39.5%.

In the case of `O=C(CSc1nnc(-c2cccnc2)n1Cc1ccco1)c1ccc(Cl)cc1`, the inhibition is 79.6% (active).

Consider `CN(CC(=O)Nc1ccccc1C(F)(F)F)C(=O)Cc1ccccc1F`, for which the inhibition is 18.7%.

In the case of `COc1ccc2[nH]c(C(=O)N3CCN(C)CC3)c(C)c2c1`, the inhibition is 18.7%.

Regarding `COc1ccc(-c2nnc(SCc3cccnc3)o2)cc1`, the inhibition is -4.4%.

With `COC(=O)c1ccc(S(=O)(=O)N2CCc3ccccc3C2)cc1`, the inhibition is 44.4%.

As to `CCOC(=O)N1CCN(C(=O)CSc2nnc(-c3c[nH]c4ccccc34)n2CCOC)CC1`, the inhibition was 25.5%.

With `C=CCn1c(SCc2cc(C(=O)OC)c(C)o2)nnc1-c1ccncc1`, the inhibition was 86.5% (active).

With `CCOc1cc(C(=S)N2CCOCC2)ccc1OS(=O)(=O)c1ccc(Br)cc1`, the inhibition was 8.5%.

For `O=C(Nc1ccc2ccccc2c1)/C(=C/c1cccc(Br)c1)NC(=O)c1ccco1`, the inhibition was -2.2%.

Turning to `O=C(Nc1ccc(C(=O)NCc2ccccc2Cl)cc1)C1=CSCCO1`, the inhibition was 37.5%.

As for `CCCc1nc(-c2cc3cc(C)ccc3[nH]c2=O)no1`, the inhibition is 76.8% (active).

`COc1ccc(OC)c(-n2nnnc2SCC(=O)Nc2cc(C)ccc2OC)c1`: the inhibition was -22.4%.

In the case of `CCOc1ccc(/C=C2\SC(=S)N(NC(=O)c3ccncc3)C2=O)cc1OC`, the inhibition is 23.7%.

With `CSCc1nnc(NC(=O)c2ccc(S(=O)(=O)N3CCCCC3C)cc2)o1` (configuration not stated), the inhibition is 32.3%.

Regarding `O=C(O)CSCC(=O)Nc1ccc(C(F)(F)F)cc1`, the inhibition was 46.4%.

Regarding `CCC(C)c1ccccc1NC(=O)CN(C)CC(=O)Nc1ccccc1SC` (configuration not stated), the inhibition was 7%.

`c1nnc2c3c4c(sc3ncn12)CCC4`: the inhibition is 0.9%.

For the molecule `CCOC(=O)C1=NN(c2ccc(Cl)cc2)/C(=C/C2=NCCc3cc(OC)c(OC)cc32)S1`, the inhibition is 63.1% (active).

For the molecule `CC(=O)N1c2ccc(S(=O)(=O)N3CCCC(C(=O)Nc4ccc(C)cc4C)C3)cc2CC1C` (configuration not stated), the inhibition was 25.4%.

Turning to `Cc1cccc(NC(=O)c2nnn(-c3cccc(C(F)(F)F)c3)c2N)c1`, the inhibition is 11.4%.

For the molecule `CC(C)(C)c1ccc(SCCc2ccncc2)cc1`, the inhibition was 13.8%.

For `O=C(Nc1cn(-c2ccccc2)nc1-c1ccccc1)c1ccccc1`, the inhibition is -2.5%.

In the case of `CCc1ccc(NC(=O)CSc2nnc(-c3cnccn3)n2Cc2ccco2)cc1`, the inhibition was 1.3%.

Consider `Cc1ccc(NC(=O)CN(C)C(=O)COC(=O)C(C)(C)Oc2ccc(Cl)cc2)cc1`, for which the inhibition is 14.5%.

As for `O=S(=O)(/C=C/c1ccccc1)N1CCNCC1`, the inhibition was 37%.

On to `CCN1CCN(C(c2cccnc2)c2cc(Cl)c3cccnc3c2O)CC1` (configuration not stated), for which the inhibition was 98.8% (active).

In the case of `CCC(C(=O)OC)n1cnc2c(oc3ccccc32)c1=O` (configuration not stated), the inhibition was 1%.

`COC(=O)c1ccc(NC(=O)CSc2nc(N)c(NC(=O)c3ccc(Br)o3)c(=O)[nH]2)cc1`: the inhibition was 42.8%.

Consider `Nc1ccc(-c2nnc(-c3ccccc3)o2)cc1`, for which the inhibition was 4.2%.

As for `CCc1cccc(C)c1NS(=O)(=O)c1cc(Br)cnc1N`, the inhibition was 35.5%.

On to `CC1(C)Cc2ccccc2/C(=C/C(=O)c2ccccc2)N1`, for which the inhibition is 24.1%.

For `Cc1cccc(-c2noc(-c3ccc(F)cc3)n2)c1`, the inhibition was -3.7%.

With `Cc1cc(N2CCN(S(=O)(=O)c3ccc(C)c(C)c3)CC2)c2ccccc2n1`, the inhibition is -5.3%.

Consider `COc1ccc(OC)c(C(C)NC(=S)Nc2ccc(S(=O)(=O)Nc3ncccn3)cc2)c1` (configuration not stated), for which the inhibition is 62.4% (active).

Turning to `O=C(NNS(=O)(=O)c1ccc([N+](=O)[O-])cc1)C1CCCCC1`, the inhibition is 61% (active).

As to `COc1ccc(S(=O)(=O)N2CCOC2CNC(=O)C(=O)NCc2ccncc2)cc1C` (configuration not stated), the inhibition was 19.8%.

Consider `O=c1c(-c2ccccc2Cl)c[nH]n1-c1ccccc1`, for which the inhibition is 31.3%.

`Cc1nc2sc(C(c3ccco3)N3CCOCC3)c(O)n2n1` (configuration not stated): the inhibition is -2.3%.

As to `CCCCn1c(SCC(=O)NCC2CCCO2)nc2ccc(N3CCOCC3)cc2c1=O` (configuration not stated), the inhibition is -6.7%.

For the molecule `NS(=O)(=O)c1ccc(CCNC(=S)Nc2ccc(S(N)(=O)=O)cc2)cc1`, the inhibition was 78.5% (active).

As to `S=c1[nH]ccn1-c1ccc(Cl)cc1`, the inhibition is -13%.

With `O=C(NCCOc1cccnc1)c1ccc(OC2CCN(Cc3ccccn3)CC2)cc1`, the inhibition was 13.7%.

With `FC(F)(F)c1cccc(Cc2noc(CN3CCC(N4CCCCC4)CC3)n2)c1`, the inhibition was 51.8%.

For the molecule `Cc1ccc(NC(=O)C2CCN(S(=O)(=O)c3ccc4c(c3)NC(=O)CO4)CC2)cc1C`, the inhibition was 26.1%.

For the molecule `COc1cccc(NC(=O)CCNS(=O)(=O)c2ccc3c(c2)oc(=O)n3C)c1`, the inhibition is 59.6%.

`CC1CCN(CC(O)COc2ccc(C(=O)c3ccccc3)cc2)CC1` (configuration not stated): the inhibition was 8.5%.

Consider `C/C(=C\c1ccco1)C1Nc2cccc3cccc(c23)N1`, for which the inhibition was 94% (active).

Turning to `Cc1cc(=O)[nH]c(SCC(N)=O)c1C#N`, the inhibition is -7.4%.

On to `COc1ccc(N2C(=O)CC(Sc3n[nH]c(-c4ccc(C)cc4)n3)C2=O)cc1` (configuration not stated), for which the inhibition was 10.2%.

Take `CCOC(=O)Cc1csc(NC(=O)CSc2nnc(-c3cccnc3)n2Cc2ccco2)n1`: the inhibition was 17.3%.

With `CCn1c(COc2ccc(OC)cc2)nnc1SCC(=O)Nc1cc(OC)ccc1OC`, the inhibition is -14.1%.

Consider `COc1cc(/C=N/n2c(C)n[nH]c2=S)ccc1OCc1ccccc1`, for which the inhibition is 69.1% (active).

Consider `COc1ccc(-n2c(-c3ccc(OC)c(OC)c3)n[nH]c2=S)cc1`, for which the inhibition is -135%.

Usually inhibition stands for the relative decrease from the control value, in per cent.
